Measured values taken from PubChem BioAssay AID1159580 (chemical genetic matrix, 2015).
The whole screen tested about 5,500 compounds, of which about 2,000 (36%) were called active. Roughly 18% stayed inconclusive and do not appear here. No stated cut-off is given here; in the data, active means normalized growth mostly below about 0.91 (no sharp cut-off); inconclusive means no clear call, values can overlap the other calls; inactive means mostly above about 0.92. The list shows a part of the results.

Assay: chemical genetic growth profiling, strain panel (AID 1159580);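 further: tested at 20 µM; growth read once vehicle control cultures reached saturation at 30 °C; 1 = growth at the plate median or of vehicle wells; lower values mean less growth of the strain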
Conditions: S. cerevisiae deletion strains, growth OD

Measured: normalized growth

C=C(C)C1CC=C(C(=O)O)CC1 (centres undefined)
inactive: locus YAL013W, strain DEP1, active compounds read low 1.01 | locus YAL040C, strain CLN3, active compounds read low 0.991 | locus YCL061C, strain MRC1 (second series), active compounds read low 1.01 | locus YDR150W, strain NUM1, active compounds read low 0.986 | locus YDR363W, strain ESC2, active compounds read low 0.961 | locus YER002W, strain NOP16, active compounds read low 1.02 | locus YGR229C, strain SMI1, active compounds read low 0.978 | locus YMR263W, strain SAP30, active compounds read low 0.997 | locus YMR307W, strain GAS1, active compounds read low 0.996 | locus YNL175C, strain NOP13, active compounds read low 1.01 | locus YNL197C, strain WHI3, active compounds read low 1 | locus YNL224C, strain SQS1, active compounds read low 1.01 | locus YOR083W, strain WHI5 (second series), active compounds read low 0.961 | locus YPL241C, strain CIN2, active compounds read low 1
